Test results taken from PubChem BioAssay AID588442 (The Scripps Research Institute Molecular Screening Center, 2011).
Results with a measured potency or affinity are listed apart. Some compounds were tested as several samples or in several runs, with calls that do not always agree. Values without a mark were called inactive.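 Rule for the calls: active = EC50 of 10 µM or lower; inactive = EC50 above 10 µM or not measured.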

Assay: optical interference in Abeta FP readout, dose response, artefact control for IDE activator project, biochemical, fluorescence polarization (AID 588442)
Conditions: FP artifact counterscreen, fluorescein-Abeta, no enzyme activity

In the case of `C[n+]1c2cc(N)ccc2cc2ccc(N)cc21`, the EC50 is reported as > 54.7 µM.
